In PubChem BioAssay (EPA / NIEHS) one finds outcome and AC50 data, which are given here for twelve compounds.

Inconclusive results are not listed. The source made the active and inactive calls. How the source made its calls: active means hit-call score of the fitted dose curve at least 0.9, where 1 is the maximum; inconclusive means response in the unintended direction; inactive means score below 0.9.

D(1A) dopamine receptor (Homo sapiens), sequence (P21728 whole entry, looked up): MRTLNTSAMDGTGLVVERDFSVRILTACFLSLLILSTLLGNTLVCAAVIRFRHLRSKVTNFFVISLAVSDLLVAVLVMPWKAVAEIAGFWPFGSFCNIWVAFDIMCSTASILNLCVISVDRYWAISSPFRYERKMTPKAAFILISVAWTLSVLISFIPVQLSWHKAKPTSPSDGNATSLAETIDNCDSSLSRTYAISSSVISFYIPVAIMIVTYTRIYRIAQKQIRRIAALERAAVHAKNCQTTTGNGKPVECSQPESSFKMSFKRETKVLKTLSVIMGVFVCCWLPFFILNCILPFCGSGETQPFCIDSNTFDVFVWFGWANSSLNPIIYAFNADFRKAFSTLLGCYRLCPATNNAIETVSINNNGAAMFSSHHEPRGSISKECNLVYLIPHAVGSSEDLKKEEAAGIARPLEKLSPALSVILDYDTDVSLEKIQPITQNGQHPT
sheep Cyclooxygenase-1 (Cox1), PTGS1 (gene 443551), sequence (P05979 whole entry, looked up): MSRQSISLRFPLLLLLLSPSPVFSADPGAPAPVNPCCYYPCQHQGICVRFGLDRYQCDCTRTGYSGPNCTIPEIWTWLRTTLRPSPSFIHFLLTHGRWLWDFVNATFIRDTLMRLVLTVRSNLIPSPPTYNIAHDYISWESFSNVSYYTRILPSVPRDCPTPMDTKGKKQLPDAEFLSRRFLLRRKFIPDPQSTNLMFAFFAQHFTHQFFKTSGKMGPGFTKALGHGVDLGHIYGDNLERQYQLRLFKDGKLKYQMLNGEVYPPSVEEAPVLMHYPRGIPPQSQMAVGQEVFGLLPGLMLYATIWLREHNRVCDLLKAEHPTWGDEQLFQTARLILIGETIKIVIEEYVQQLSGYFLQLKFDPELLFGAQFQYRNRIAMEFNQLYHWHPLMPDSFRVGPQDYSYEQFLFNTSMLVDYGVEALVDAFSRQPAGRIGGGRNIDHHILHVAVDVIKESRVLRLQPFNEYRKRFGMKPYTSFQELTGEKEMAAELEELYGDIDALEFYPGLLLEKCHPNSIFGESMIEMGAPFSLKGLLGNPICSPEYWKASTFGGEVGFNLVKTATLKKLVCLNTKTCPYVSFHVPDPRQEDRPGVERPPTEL
guinea pig Opioid, Kappa 1 Receptor (OpiateK), OPRK1 (gene 100135587), sequence (P41144 whole entry, looked up): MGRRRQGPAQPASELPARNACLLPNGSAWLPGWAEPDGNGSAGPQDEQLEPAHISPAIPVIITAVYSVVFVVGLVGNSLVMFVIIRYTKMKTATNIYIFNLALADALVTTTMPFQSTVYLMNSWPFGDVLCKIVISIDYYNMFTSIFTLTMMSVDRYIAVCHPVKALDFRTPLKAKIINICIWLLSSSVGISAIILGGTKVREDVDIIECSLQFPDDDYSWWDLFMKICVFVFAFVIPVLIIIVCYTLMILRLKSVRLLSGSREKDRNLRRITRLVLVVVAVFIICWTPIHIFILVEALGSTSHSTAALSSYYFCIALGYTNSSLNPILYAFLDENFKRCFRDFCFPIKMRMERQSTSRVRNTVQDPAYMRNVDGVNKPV

The first test concerns the target sheep Cyclooxygenase-1 (Cox1), PTGS1 (gene 443551) (UniProt P05979). The test is described as follows: NVS_ENZ_oCOX1: NovaScreen (NVS) Enzymatic Assay for sheep Cyclooxygenase-1 (Cox1) (AID 2283239).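 Further: actives reduce cyclooxygenase activity so potencies are for inhibitors.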 The essentials: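 Absorbance read-out of cyclooxygenase activity in a cell-free preparation from sheep seminal vesicles, taken 0.66 hour after dosing. Initial testing was in duplicate at 25 uM, and confirmatory testing was run in concentration series.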
`CC(C)[C@@H]1CC[C@@H](C)CC1=O`: the result was inactive.

`COC(=O)c1ccc(C)cc1`: the call was inactive.

With `CC(=O)OCc1ccc2c(c1)OCO2`, the outcome was inactive.

In general, AC50 refers to the concentration giving half of the maximal activity seen. As for `O=C1OC2(c3cc(Br)c(O)c(Br)c3Oc3c2cc(Br)c(O)c3Br)c2c(Cl)c(Cl)c(Cl)c(Cl)c21`, the concentration at half-maximal activity (AC50) was 8.68 µM (active).

Regarding `CCn1c2ccccc2c2cc(N)ccc21`, the concentration at half-maximal activity (AC50) was 3.25 µM (active).

A further test has as its target guinea pig Opioid, Kappa 1 Receptor (OpiateK), OPRK1 (gene 100135587) (UniProt P41144). The test is described as follows: NVS_GPCR_gOpiateK: NovaScreen (NVS) G Protein-Coupled Receptor Assay for guinea pig Opioid, Kappa 1 Receptor (OpiateK) (AID 2283252).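 Further: radioligand displacement from kappa opioid receptor in guinea pig cerebellar membranes; active means reduced radioligand binding relative to DMSO.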 The method, then:
NVS_GPCR_gOpiateK is a biochemical, single-readout assay that uses extracted gene-proteins from Guinea pig cerebellar membranes in a tissue-based cell-free assay. Measurements were taken 2 hours after chemical dosing in a 48-well plate.NVS_GPCR_gOpiateK is one of one assay component(s) measured or calculated from the NVS_GPCR_gOpiateK assay. It is designed to make measurements of radioligand binding, a form of binding reporter, as detected with scintillation counting signals by Filter-based radiodetection technology.Data from the assay component NVS_GPCR_gOpiateK was analyzed into 1 assay endpoint. This assay endpoint, NVS_GPCR_gOpiateK, was analyzed in the positive analysis fitting direction relative to DMSO as the negative control and baseline of activity. Using a type of binding reporter, loss-of-signal activity can be used to understand changes in the binding as they relate to the gene Oprk1. Furthermore, this assay endpoint can be referred to as a primary readout, because the performed assay has only produced 1 assay endpoint. To generalize the intended target to other relatable targets, this assay endpoint is annotated to the gpcr intended target family, where the subfamily is rhodopsin-like receptor.
Binding assays used specific radioligands (tritiated, iodinated) with non-radioactive competitive displacement ligands in agonist or antagonist protocols (as indicated) and various reference compounds and inhibitors to titrate specific binding to receptors and transporters. Most enzyme assays (CYPs, kinases, phosphatases, proteases, HDACs) used recombinant protein and specific substrates (fluorescence mostly, some colorimetric and radioactive) and inhibitors, followed by a biochemical separation of substrate and product. All assays for the biochemical HTS were initially run in duplicate at a single concentration (10 uM for CYP450 assays and 25 uM for all others). […] Each assay was run with positive and negative controls, and concurrent controls on every plate. […]
For the compound `CC1COc2ccccc2N1C(=O)C(Cl)Cl` (configuration not stated), the compound was called inactive.

As to `O=P(c1ccccc1)(c1ccccc1)c1ccccc1`, the AC50 was 11.4 µM (active).

With `O=C=NC1CCC(CC2CCC(N=C=O)CC2)CC1` (configuration not stated), the AC50 is 29.3 µM (active).

For another test, the target named is D(1A) dopamine receptor (Homo sapiens) (UniProt P21728). Description: NVS_GPCR_hDRD1: NovaScreen (NVS) G Protein-Coupled Receptor Assay for human Dopamine Receptor D1 (DRD1) (AID 2283269). The essentials:
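Extracted HEK293 DRD1 is incubated 1 h with compound and a tritiated or iodinated radioligand, then filtered and counted. Screening runs 25 uM in duplicate with on-plate positive and negative controls.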
For `c1ccc2sc(SN(C3CCCCC3)C3CCCCC3)nc2c1`, the result was inactive.

For the compound `O=C1OC2(c3cc(Br)c(O)c(Br)c3Oc3c2cc(Br)c(O)c3Br)c2c(Cl)c(Cl)c(Cl)c(Cl)c21`, the AC50 is 0.423 µM (active).

For `CCn1c2ccccc2c2cc(N)ccc21`, the AC50 was 38.5 µM (active).

For another test, the target named is Muscarinic acetylcholine receptor M2 (Homo sapiens) (UniProt P08172). Description: NVS_GPCR_hM2: NovaScreen (NVS) G Protein-Coupled Receptor Assay for human Muscarinic, M2 Receptor (AID 2283273). The essentials: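 Cell-free radioligand binding using membranes from CHO cells expressing the receptor; filter-based scintillation counting after 1 hour of compound exposure. Loss of specific binding relative to DMSO baseline; primary screen at 25 uM in duplicate, actives then run in concentration series.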
Muscarinic acetylcholine receptor M2 (Homo sapiens), sequence (P08172 whole entry, looked up): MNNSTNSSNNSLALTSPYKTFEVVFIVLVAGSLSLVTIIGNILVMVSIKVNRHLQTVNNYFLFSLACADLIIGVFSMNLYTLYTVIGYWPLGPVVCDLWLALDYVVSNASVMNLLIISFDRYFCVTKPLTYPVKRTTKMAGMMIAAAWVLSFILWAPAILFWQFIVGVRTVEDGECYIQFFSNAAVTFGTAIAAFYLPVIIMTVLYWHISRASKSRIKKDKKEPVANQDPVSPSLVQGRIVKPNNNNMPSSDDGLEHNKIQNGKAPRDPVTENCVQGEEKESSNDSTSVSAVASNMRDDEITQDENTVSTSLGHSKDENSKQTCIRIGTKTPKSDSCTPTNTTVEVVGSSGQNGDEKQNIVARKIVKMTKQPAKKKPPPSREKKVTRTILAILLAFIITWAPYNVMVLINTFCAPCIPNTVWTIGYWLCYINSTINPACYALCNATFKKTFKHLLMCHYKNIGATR
Regarding `COC(=O)OC`, the result was inactive.

Take `Nc1cc(N)cc(C(=O)O)c1`: the AC50 was 38.1 µM (active).

Regarding `O=C=NC1CCC(CC2CCC(N=C=O)CC2)CC1` (configuration not stated), the AC50 was 9.37 µM (active).

The target in another test is human Neurokinin, NK2 Receptor, TACR2 (gene 6865) (UniProt P21452). Description: NVS_GPCR_hNK2: NovaScreen (NVS) G Protein-Coupled Receptor Assay for human Neurokinin, NK2 Receptor (AID 2283278).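 Further: actives reduce bound radioligand signal relative to DMSO baseline.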 The method in brief: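 Test chemicals displace a radioligand from receptor prepared from CHO cells in a cell-free format, read after 4 hours by scintillation counting on filters. Screening starts at 25 uM in duplicate, and active chemicals then go to concentration series.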
human Neurokinin, NK2 Receptor, TACR2 (gene 6865), sequence (P21452 whole entry, looked up): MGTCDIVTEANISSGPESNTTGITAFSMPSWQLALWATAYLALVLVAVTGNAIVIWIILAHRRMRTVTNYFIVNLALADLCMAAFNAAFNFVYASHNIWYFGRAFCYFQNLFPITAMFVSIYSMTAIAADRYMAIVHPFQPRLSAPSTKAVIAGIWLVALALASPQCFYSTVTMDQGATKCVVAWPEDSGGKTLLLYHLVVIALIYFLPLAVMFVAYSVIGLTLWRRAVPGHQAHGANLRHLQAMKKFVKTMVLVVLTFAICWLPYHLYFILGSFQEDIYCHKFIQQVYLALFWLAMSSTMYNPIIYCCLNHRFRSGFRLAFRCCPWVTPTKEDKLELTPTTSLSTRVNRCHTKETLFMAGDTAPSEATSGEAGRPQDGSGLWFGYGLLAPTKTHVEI
Take `S=C(S)NCCNC(=S)S`: the AC50 is 3.54 µM (active).

For `O=C1OC2(c3cc(Br)c(O)c(Br)c3Oc3c2cc(Br)c(O)c3Br)c2c(Cl)c(Cl)c(Cl)c(Cl)c21`, the AC50 is 1.27 µM (active).

With `O=C=NC1CCC(CC2CCC(N=C=O)CC2)CC1` (configuration not stated), the call was inactive.
